The campaign covered roughly 220,000 compounds. About 2,300 (1%) were called active. Another 6% or so got no clear call; they are omitted. Calls come from the whole dose curve; as a rule, active = well fitted inhibition curve with a large enough effect; inconclusive = small, poorly fitted or top-dose-only effect, or effect the other way; inactive = no such curve, though single readings can be large or run the other way. What follows is part of a selection rich in actives, with near analogues and random picks from the rest. A call without a number means that no potency is given here.
Potency is the fitted concentration of half-maximal effect.

For this assay, the target named is Neuropeptide S receptor (Homo sapiens) (UniProt Q6W5P4). As to the kind of experiment: qHTS Assay for Antagonists of the Neuropeptide S Receptor: cAMP Signal Transduction. Note: nearly all actives have a fitted effect of over 50% in size. To be noted: CHO-NPSR cells, cAMP TR-FRET, antagonist mode; series mostly up to 38.3 µM.
Neuropeptide S receptor (Homo sapiens), sequence (Q6W5P4 whole entry, looked up): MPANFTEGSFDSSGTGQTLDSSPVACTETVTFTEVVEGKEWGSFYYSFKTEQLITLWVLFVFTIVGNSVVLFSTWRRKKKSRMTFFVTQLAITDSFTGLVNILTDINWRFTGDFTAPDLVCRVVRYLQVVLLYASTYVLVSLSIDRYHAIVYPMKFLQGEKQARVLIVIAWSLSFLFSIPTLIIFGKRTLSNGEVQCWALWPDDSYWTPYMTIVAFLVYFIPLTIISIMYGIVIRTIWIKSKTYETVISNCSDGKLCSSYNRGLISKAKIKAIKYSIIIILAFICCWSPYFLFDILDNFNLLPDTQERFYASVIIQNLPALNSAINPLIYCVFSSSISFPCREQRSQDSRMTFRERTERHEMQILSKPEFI
Take `COc1cc(/C=C2/C(=O)NN(c3ccc(F)cc3)C2=O)cc([N+](=O)[O-])c1O`: the Potency entry is “inactive”.

As for `O=C(Nc1nnc(COc2ccccc2)s1)Nc1ccccc1F`, the Potency entry was “inactive”.

For `Cc1cccn2c(=O)c(/C=C3\SC(=S)N(CC(C)C)C3=O)c(NCCCOC(C)C)nc12`, the Potency entry is “inactive”.

As for `CC(C)OP(=O)(OC(C)C)C(Nc1ccccc1)c1cccc([N+](=O)[O-])c1` (stereo not given), the Potency entry is “inactive”.

Turning to `CCc1nnc(NS(=O)(=O)c2ccc(NC(=S)NC(=O)c3cccs3)cc2)s1`, the Potency result was “inactive”.

Take `COC(C[C@@H](O)[C@H](C)[C@H](O)COCc1ccccc1)OC`: the Potency entry was “inactive”.

Take `O=C(CNCc1cccs1)Nc1cc(S(=O)(=O)N2CCCC2)ccc1Cl`: the Potency entry was “inactive”.

For `C=CCNC(=O)CSc1nc2scc(-c3ccco3)c2c(=O)n1CC=C`, the Potency entry is “inactive”.

Regarding `CC1=NNC(=O)C1CCC(=O)N/N=C(\C)c1ccc(Cl)cc1` (stereo not given), the Potency entry is “inactive”.

As to `CC(=O)NC(=S)Nc1ccc(NC(=S)NC(=O)c2ccc([N+](=O)[O-])cc2)cc1`, the Potency entry was “inactive”.

As for `O=C(Nc1cccc(Cl)c1)c1cc([N+](=O)[O-])ccc1N1CCN(CCO)CC1`, the Potency was 10 µM (active).

In the case of `CC(OC(=O)c1ccc(NS(=O)(=O)c2ccc3[nH]c(=O)[nH]c3c2)cc1)C(=O)Nc1cccc(Cl)c1Cl` (stereo not given), the Potency entry was “inactive”.

As to `CC[C@@H](C)[C@@H](C(=O)N1CCN(C(=O)OC(C)(C)C)CC1)n1cc(CCC(=O)O)nn1`, the Potency entry was “inactive”.

For `Cc1cccc(NC(=O)c2cc([N+](=O)[O-])ccc2N2CCN(C)CC2)c1`, the Potency result is “inactive”.

For the compound `O=C(CCCl)Nc1ccc(S(=O)(=O)NCc2ccco2)cc1`, the Potency entry was “inactive”.

With `CC1CCCCC1NC(=O)/C(C#N)=C/C=C/c1ccccc1[N+](=O)[O-]` (stereo not given), the Potency was 10 µM (active).

In the case of `CCOC(=O)CC1C(=O)NCCN1C(=O)COc1ccc(Br)cc1C` (stereo not given), the Potency entry was “inactive”.

Take `O=C(Nc1cccnc1Oc1ncnc2cc(Cl)ccc12)c1ccc(F)cc1`: the Potency result was “inactive”.

Regarding `CCC(C)N1C(=S)SC(C)(C)C1N(O)C(=O)NC1CCCCC1` (stereo not given), the Potency result was “inactive”.

As to `COc1ccc2cc1Oc1ccc(cc1)C[C@H]1c3cc(c(OC)cc3CCN1C)Oc1c(O)c(OC)cc3c1[C@H](C2)N(C)CC3`, the Potency entry is “inactive”.

Turning to `COc1ccc(NC(=O)/C(Cl)=C(/Cl)S(=O)Cc2ccc(C)cc2)cn1` (stereo not given), the Potency was 1 µM (active).

In the case of `CCCn1c(=NC(C)=O)c(C(=O)OCC)cc2c(=O)n3ccccc3nc21`, the Potency entry is “inactive”.

As for `CCOc1ccc(-c2n[nH]c(C)c2-c2ccccn2)c(O)c1`, the Potency result was “inactive”.

With `CCCc1ccc(OCc2ccc(C(=O)N/N=C/c3cccc([N+](=O)[O-])c3)o2)c(OC)c1`, the Potency was 10 µM (active).

Consider `CS(=O)(=O)c1sc(C(=O)NC(=S)Nc2ccc(OC(F)(F)F)cc2)c2c1C=CCC2`, for which the Potency entry is “inactive”.

In the case of `CCC(=O)NCCc1nc2ccccc2n1CC`, the Potency result was “inactive”.

In the case of `N#Cc1c(NCCO)ccc([N+](=O)[O-])c1NCCO`, the Potency entry is “inactive”.

As to `COc1ccc(C(=O)Cc2cnn(-c3ccccc3)c2)c(O)c1`, the Potency entry is “inactive”.

With `Cn1cc(S(=O)(=O)NC(c2ccccc2)c2ccccc2)c(=O)n(C)c1=O`, the Potency entry was “inactive”.

With `C/C(=N/OC(=O)c1c(-c2c(F)cccc2Cl)noc1C)c1cnccn1`, the Potency result was “inactive”.

Consider `CCOc1ccc(/C(O)=C2\C(=O)C(=O)N(c3ccc(OC)cc3)C2c2ccccc2[N+](=O)[O-])cc1` (stereo not given), for which the Potency entry was “inactive”.

As to `CCOC(=O)c1cc2c(=O)n3ccccc3nc2n(CC(C)C)c1=NC(=O)c1c(-c2c(F)cccc2Cl)noc1C`, the Potency is 3.98 µM (active).

In the case of `O=c1c2ccccc2c(-c2ccccc2)nn1Cc1ccccc1`, the Potency result is “inactive”.

As for `CCC(=O)c1ccc(OCC(=O)Nc2ccc3nc(C)sc3c2)cc1`, the Potency result is “inactive”.

On to `Brc1ccc2ncnc(NCc3cccnc3)c2c1`, for which the Potency entry is “inactive”.

Take `Cn1c(CO)cnc1SCc1ccccc1`: the Potency result is “inactive”.

Take `O=C(O)c1cccnc1Sc1ncnc2sc3c(c12)CCC3`: the Potency entry is “inactive”.

Consider `CC(C)Cn1c(N)c(C(=O)NCc2cccs2)c2nc3ccccc3nc21`, for which the Potency was 12.6 µM (active).

On to `Cc1ccccc1CSc1nnc(CCCCCNC(=O)OC(C)(C)C)o1`, for which the Potency result is “inactive”.

Take `CCN(CC)P(=O)(Nc1ccc(SC(F)F)cc1)c1ccc(N(C)C)cc1NC(=O)c1ccco1` (stereo not given): the Potency was 5.01 µM (active).

Consider `COc1ccc(CCNC(=O)C(Sc2ccccn2)c2ccccc2)cc1OC` (stereo not given), for which the Potency result is “inactive”.

Consider `CC(=O)Nc1nc2ccccc2n1Cc1ccc(C)cc1`, for which the Potency entry was “inactive”.

Regarding `O=C(Nc1ccc(S(=O)(=O)Nc2nccs2)cc1)c1cccc(S(=O)(=O)N2CCOCC2)c1`, the Potency entry was “inactive”.

As to `C=CCn1c(N)c(C(=O)OCC(C)C)c2nc3ccccc3nc21`, the Potency result is “inactive”.

Take `COc1ccc(NC(=O)C2=NNC(=O)CC2)cc1S(=O)(=O)N1CCCCC1`: the Potency result was “inactive”.

With `O=C(Nc1ccccc1)O/N=C1/CCCc2occc21`, the Potency result was “inactive”.

Turning to `Cc1ccc2nc(-c3cccc(Br)c3)cc(C(=O)Nn3cnnc3)c2c1`, the Potency result is “inactive”.

Take `N#CC1=C(N)Oc2c(sc3ccccc23)C1c1ccco1` (stereo not given): the activity change, negative = inhibition is -7.26% [at 7.67 µM] (inactive).

On to `COc1ccc(/C(O)=C2\C(=O)C(=O)N(Cc3ccco3)C2c2ccc(OC)cc2OC)cc1` (stereo not given), for which the Potency entry was “inactive”.

As for `O=C(O)C1CCN(c2ccc([N+](=O)[O-])cc2[N+](=O)[O-])CC1`, the Potency result was “inactive”.

In the case of `Cc1sc(NC(=S)NC(=O)c2cccs2)nc1-c1ccc(CC(C)C)cc1`, the Potency was 12.6 µM (active).

In the case of `CCC(C)NC(=O)c1c(N)n(/N=C/c2cccs2)c2nc3ccccc3nc12` (stereo not given), the Potency entry is “inactive”.

For `CC(C)n1c(CN2CCN(Cc3ccccc3)CC2)nc2ccccc21`, the Potency entry was “inactive”.

In the case of `CC(C)(C)c1ccc(CCC2OCC(CN3CCOCC3)O2)cc1` (stereo not given), the Potency entry is “inactive”.

With `CCN1CCN(c2ccc([N+](=O)[O-])cc2C(=O)c2ccc(Cl)cc2)CC1`, the Potency entry was “inactive”.

Regarding `Cc1ccc(SC(CC(=O)c2ccc(C(C)(C)C)cc2)C(=O)O)cc1` (stereo not given), the Potency was 10 µM (active).

On to `Cc1cccn2c(CNCC(C)Oc3cccnc3)c(C(=O)N3CCOCC3)nc12` (stereo not given), for which the Potency result was “inactive”.

Consider `C/C=C(\C)C(=O)N1CC2(CC(c3cccc(NC(=O)CCCCC)c3)=NO2)C[C@@H]1C(N)=O` (stereo not given in full), for which the Potency entry is “inactive”.

For the compound `CCCN(CCC)S(=O)(=O)c1ccc(C(=O)N2CC3CCC(CC3)C2)cc1`, the Potency entry was “inactive”.

As to `Cc1ccc(-c2csc(NC(=O)c3cccs3)n2)cc1`, the Potency result was “inactive”.

`Cc1ccccc1Nc1scc(-c2ccc(Br)cc2)[n+]1-c1ccccc1C`: the Potency was 10 µM (active).

`COc1ccccc1N(C)S(=O)(=O)c1ccc(C(=O)NC2CCCCCC2)cc1`: the Potency entry was “inactive”.

Take `O=c1c2cc(-c3ccccc3)sc2nc2n1N=C(c1cccs1)CS2`: the Potency entry is “inactive”.

As for `O=C(Nc1ccccc1Cl)/C(Cl)=C(\Cl)S(=O)c1ccccc1` (stereo not given), the Potency is 7.94 µM (active).

For the compound `CCOC(=O)CN(Cc1ccc(OC)c(OC)c1)S(=O)(=O)c1ccc(OC)cc1`, the Potency entry was “inactive”.

Regarding `Cc1cc(N2C(=O)C(=O)/C(=C(/O)c3ccc(Cl)cc3)C2c2cccc(Br)c2)no1` (stereo not given), the Potency is 12.6 µM (active).

As to `O=S(=O)(c1ccc(F)cc1)N1CC=C(c2ccccc2)CC1`, the activity change, negative = inhibition was -0.503% [at 7.67 µM] (inactive).

For the compound `Cn1nnc(NC(=S)NC(=O)c2ccccc2)n1`, the Potency entry is “inactive”.

On to `C/C(=N\OCC(=O)O)c1ccc(Cl)cc1`, for which the activity change, negative = inhibition was 9.86% [at 7.67 µM] (inactive).

On to `Cc1ccc(CSc2nnc(-c3cnccn3)n2C)cc1`, for which the Potency result was “inactive”.

These data come from PubChem BioAssay AID1461 (National Center for Advancing Translational Sciences (NCATS), 2008).
